Results filed as inconclusive are left out. Unmarked numbers belong to inactive results. Active and inactive are the calls of the source. Calls follow the shape of the dose curve; as a rule, active = well fitted cell-killing curve with a large enough effect; inconclusive = small, poorly fitted or top-dose-only effect; inactive = flat fitted curve, though single readings scatter.

The assay is described as follows: Cellular viability qHTS for adrenocortical cancer (ACC) cell line NCI-H295R (AID 1963990). Also: nearly all actives have a fitted effect of over 60% in size.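 As to activity change, negative = viability loss: 0% = DMSO only wells and -100% = full killing with cytotoxic reference compound.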 As to conditions: CellTiter-Glo ATP luminescence, 48 h; series mostly up to 46.1 µM; activity change, negative = viability loss: at the top concentration. In outline:
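CellTiter-Glo ATP luminescence, read 48 h after compound addition, measured viability of NCI-H295R adrenocortical cells grown serum-free with ITS. Final concentrations spanned up to 46 uM. Data normalized to DMSO and doxorubicin, fitted for IC50 and maximal response.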
A general note: In qHTS, concentration-response curves come from the screen itself.
For `C[C@@H](Nc1ncnc2[nH]c(-c3ccc(O)cc3)cc12)c1ccccc1`, the Potency was 11.2 µM (active).

As for `CC(=O)OCC[N+](C)(C)C`, the “activity change, negative = viability loss” value was 2.19%.

In the case of `CC(NC(CCc1ccccc1)C(=O)O)C(=O)N1C(=O)N(C)CC1C(=O)O` (stereo not given), the “activity change, negative = viability loss” value is -23.7%.

As for `CN1CC(=O)N2[C@H](c3ccc4c(c3)OCO4)c3[nH]c4ccccc4c3C[C@@H]2C1=O`, the Potency entry was “inactive”.

With `CC(=O)[C@]1(N)Cc2c(O)c3c(c(O)c2[C@@H](O[C@H]2C[C@H](O)[C@H](O)CO2)C1)C(=O)c1ccccc1C3=O`, the “activity change, negative = viability loss” value was -6.3%.

For `O=C(Nc1cc(Oc2cc(F)c(NC(=O)C3(C(=O)Nc4ccc(F)cc4)CC3)cc2F)ccn1)C1CC1`, the “activity change, negative = viability loss” value is 14.5%.

Regarding `CC(C)(Oc1ccc(CCNC(=O)c2ccc(Cl)cc2)cc1)C(=O)O`, the “activity change, negative = viability loss” value was 8.41%.

For the compound `CN1CCN(C(=O)c2ccc(-c3ccc4c(C=O)c(O)ccc4c3)s2)CC1`, the “activity change, negative = viability loss” value is -6.01%.

Take `CCC(Cc1c(I)cc(I)c(N)c1I)C(=O)O` (stereo not given): the “activity change, negative = viability loss” value was -1.32%.

Turning to `N#Cc1ccc(C2CCCc3cncn32)cc1` (stereo not given), the “activity change, negative = viability loss” value was 2.24% [at 20 µM].

For `CN(C(=O)c1c(O)c2ccccc2n(C)c1=O)c1ccccc1`, the Potency entry was “inactive”.

For `CN(C)C/C=C/C(=O)Nc1cccc(C(=O)Nc2cccc(Nc3ncc(Cl)c(-c4c[nH]c5ccccc45)n3)c2)c1`, the Potency is 1.12 µM (active).

As to `COc1cc2c(cc1O)CCN[C@]21CS[C@@H]2c3c(OC(C)=O)c(C)c4c(c3[C@H](COC1=O)N1[C@@H]2[C@H]2c3c(cc(C)c(OC)c3O)C[C@@H]([C@@H]1O)N2C)OCO4`, the Potency is 0.0094 µM (active).

Consider `COc1cccc2c1C(=O)c1c(O)c3c(c(O)c1C2=O)C[C@@](O)(/C(CO)=N/NC(=O)CCCCCN1C(=O)C=CC1=O)C[C@@H]3O[C@H]1C[C@H](N)[C@H](O)[C@H](C)O1`, for which the Potency is 14.1 µM (active).

As for `CC[C@]1(O)CC2CN(CCc3c([nH]c4ccccc34)[C@@](C(=O)OC)(c3cc4c(cc3OC)N(C)[C@H]3[C@@](O)(C(=O)OC)[C@H](OC(C)=O)[C@]5(CC)C=CCN6CC[C@]43[C@@H]65)C2)C1` (stereo not given in full), the Potency is 14.1 µM (active).

Turning to `CCCCC(=O)OCC(=O)[C@]1(O)Cc2c(O)c3c(c(O)c2[C@@H](O[C@H]2C[C@H](NC(=O)C(F)(F)F)[C@H](O)[C@H](C)O2)C1)C(=O)c1c(OC)cccc1C3=O`, the Potency is 3.55 µM (active).

Take `Cn1cncc1C(N)(c1ccc(Cl)cc1)c1ccc2c(c1)c(-c1cccc(Cl)c1)cc(=O)n2C` (stereo not given): the Potency is 3.55 µM (active).

Regarding `NCc1ccc(S(N)(=O)=O)cc1`, the “activity change, negative = viability loss” value was -10.6%.

Take `CC(C)NCC(O)COc1cccc2[nH]ccc12` (stereo not given): the “activity change, negative = viability loss” value was -4.84%.

Take `CN1CCN(c2ccc3nc(-c4cc(C(C)(C)C)c(OCCCC(=O)NCCCN=[N+]=[N-])c(C(C)(C)C)c4)[nH]c3c2)CC1`: the Potency is 3.16 µM (active).

Take `C[C@H]1NCc2cc(-c3ccc4c(=O)c(C(=O)O)cn(C5CC5)c4c3OC(F)F)ccc21`: the “activity change, negative = viability loss” value was -2.76% [at 20 µM].

For `CN(C)Cc1ccc(S(=O)(=O)n2ccc(/C=C/C(=O)NO)c2)cc1`, the Potency was 3.16 µM (active).

With `Cc1ccc(C(=O)Nc2ccc(CN3CCN(C)CC3)c(C(F)(F)F)c2)cc1C#Cc1cnc2[nH]ncc2c1`, the Potency was 5.01 µM (active).

For `c1ccc(-c2ccc(CNc3nc(-c4ccccn4)nnc3-c3ccccc3)cc2)cc1`, the Potency was 17.8 µM (active).

For the compound `Nc1c2ccccc2nc2ccccc12`, the Potency is 7.31 µM (active).

Regarding `Nc1cc(-c2ccncc2)c[nH]c1=O`, the “activity change, negative = viability loss” value was -18.1%.

Consider `Cc1cc(O[C@@H](CCC(F)(F)F)c2ccc(C(=O)NCCC(=O)O)cc2)cc(C)c1-c1ccc(C(C)(C)C)cc1`, for which the Potency is 22.4 µM (active).

On to `Cn1cc(-c2ccc(S(=O)(=O)n3ccc(/C=C/C(=O)Nc4ccccc4N)c3)cc2)cn1`, for which the Potency is 0.891 µM (active).

For the compound `NS(=O)(=O)c1cc2c(cc1Cl)NC(CC1CCCC1)NS2(=O)=O` (stereo not given), the “activity change, negative = viability loss” value was -11.8%.

For `CCS(=O)(=O)Nc1ccc(Oc2ccc(F)cc2F)c(-c2cn(C)c(=O)c3[nH]ccc23)c1`, the Potency is 5.01 µM (active).

As for `C[C@H]1COCCN1c1cc(C2(S(=O)(=O)C3CC3)CC2)nc(-c2ccc(NC(=S)NCCO)cc2)n1`, the Potency was 1.12 µM (active).

Regarding `Cc1ccc(S(=O)(=O)Nc2cc(C(F)(F)F)ccc2C(=O)Nc2nc(-c3ccccc3)cs2)cc1`, the Potency is 2.51 µM (active).

In the case of `Cc1ccc2c(Cl)cc(Cl)c(O)c2n1`, the “activity change, negative = viability loss” value was -5.79%.

With `CN(C)c1cc(NC(=O)CNC(C)(C)C)c(O)c2c1C[C@H]1C[C@H]3[C@H](N(C)C)C(=O)C(C(N)=O)=C(O)[C@]3(O)C(=O)C1=C2O`, the “activity change, negative = viability loss” value was 0.462%.

For the compound `CONC(=O)Nc1ccc(-c2sc3c(c2CN(C)Cc2ccccc2)c(=O)n(-c2ccccc2)c(=O)n3Cc2c(F)cccc2F)cc1`, the “activity change, negative = viability loss” value was -15%.

The record behind these values is PubChem BioAssay (NCATS).
